The full ranking holds about 16,000 sequences; the median of “rpm ratio (pull-down/input)” is about 0.5, and the highest 2% start at about 5.5. Shown is part of a subset that was picked to be rich in the highest values.

The target in the test is T1, MBP-FoxP3dN (Mus musculus, UniProt Q99JB6 188-423).
T1 sequence: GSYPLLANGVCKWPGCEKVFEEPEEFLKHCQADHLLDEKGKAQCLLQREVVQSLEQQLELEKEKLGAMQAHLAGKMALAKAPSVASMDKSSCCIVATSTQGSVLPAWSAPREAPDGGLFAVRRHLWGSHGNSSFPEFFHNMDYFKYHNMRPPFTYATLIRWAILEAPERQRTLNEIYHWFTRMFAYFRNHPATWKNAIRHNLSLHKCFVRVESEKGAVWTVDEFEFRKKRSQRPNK
Put plainly: PD-seq (MBP pull-down with sequencing); 20 mM Tris-HCl pH 7.5, 100 mM NaCl, 1.5 mM MgCl2, 0.4 uM protein, 0.1 uM dsDNA library, 30 min, room temperature, amylose pull-down; high values mean tight binding. Conditions: protein: recombinant; tags: His6-MBP; chain copies: 2; dsDNA, one strand shown. In a few lines: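 Protein and DNA were mixed at 0.4 µM and 0.1 µM and held for 30 min at room temperature in Tris pH 7.5 buffer with NaCl and MgCl2; the protein was a His6-MBP-tagged, N-terminally truncated mouse FoxP3 or FoxP1 fragment from E. coli, and the DNA a Klenow-filled double-stranded degenerate library. Amylose resin captured the complexes, which were washed three times. Binding is read as reads-per-million enrichment of pull-down versus input after Illumina sequencing, with replicates pooled.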
For the sequence “GATGATTGTTCTCCCAGCTGATGAATTTGGGTCATCGAGTAAACAAATTTTCCTAATCTTTCTGTTCAAGCGCCATCTAC”, the binding signal is 0.724 RPM ratio (pull-down/input).
For the sequence “GATGATTGTTCTCCCAGCTGATGAATTTATTTGGTCGAGTAAACAAATTTTCCTAATCTTTCTGTTCAAGCGCCATCTAC”, the binding signal was 6.15 RPM ratio (pull-down/input).
Take “GATGATTGTTCTCCCAGCTGATGAATTTTATACATCGAGTAAACAAATTTTCCTAATCTTTCTGTTCAAGCGCCATCTAC”: the binding signal is 0.598 RPM ratio (pull-down/input).
Regarding “GATGATTGTTCTCCCAGCTGATGAATTATTCCATTCGAGTAAACAAATTTTCCTAATCTTTCTGTTCAAGCGCCATCTAC”, the binding signal is 0.434 RPM ratio (pull-down/input).
Take “GATGATTGTTCTCCCAGCTGATGAATTTGCTTATTCGAGTAAACAAATTTTCCTAATCTTTCTGTTCAAGCGCCATCTAC”: the binding signal was 6.84 RPM ratio (pull-down/input).
As to “GATGATTGTTCTCCCAGCTGATGAATTTTTGCCTTCGAGTAAACAAATTTTCCTAATCTTTCTGTTCAAGCGCCATCTAC”, the binding signal is 2.86 RPM ratio (pull-down/input).
For the sequence “GATGATTGTTCTCCCAGCTGATGAATTCGTCGGGTCGAGTAAACAAATTTTCCTAATCTTTCTGTTCAAGCGCCATCTAC”, the binding signal is 0.574 RPM ratio (pull-down/input).
Consider “GATGATTGTTCTCCCAGCTGATGAATTGTGAGGCTCGAGTAAACAAATTTTCCTAATCTTTCTGTTCAAGCGCCATCTAC”, for which the binding signal was 0.816 RPM ratio (pull-down/input).
The figure for “GATGATTGTTCTCCCAGCTGATGAATTAAAAATTTCGAGTAAACAAATTTTCCTAATCTTTCTGTTCAAGCGCCATCTAC” is 0.202 RPM ratio (pull-down/input); for “GATGATTGTTCTCCCAGCTGATGAATTTGCTTGGTCGAGTAAACAAATTTTCCTAATCTTTCTGTTCAAGCGCCATCTAC” it is 5.74 RPM ratio (pull-down/input).
Regarding “GATGATTGTTCTCCCAGCTGATGAATTACGCTGTTCGAGTAAACAAATTTTCCTAATCTTTCTGTTCAAGCGCCATCTAC”, the binding signal is 1.09 RPM ratio (pull-down/input).
Then “GATGATTGTTCTCCCAGCTGATGAATTTTTGTGGTCGAGTAAACAAATTTTCCTAATCTTTCTGTTCAAGCGCCATCTAC”, with 0.472 RPM ratio (pull-down/input).
On to “GATGATTGTTCTCCCAGCTGATGAATTTGATTACTCGAGTAAACAAATTTTCCTAATCTTTCTGTTCAAGCGCCATCTAC”, for which the binding signal is 6.08 RPM ratio (pull-down/input).
As for “GATGATTGTTCTCCCAGCTGATGAATTTTGCAACTCGAGTAAACAAATTTTCCTAATCTTTCTGTTCAAGCGCCATCTAC”, the binding signal is 6.24 RPM ratio (pull-down/input).
With “GATGATTGTTCTCCCAGCTGATGAATTTGTGCTCTCGAGTAAACAAATTTTCCTAATCTTTCTGTTCAAGCGCCATCTAC”, the binding signal is 2.89 RPM ratio (pull-down/input).
Consider “GATGATTGTTCTCCCAGCTGATGAATTCGAACACTCGAGTAAACAAATTTTCCTAATCTTTCTGTTCAAGCGCCATCTAC”, for which the binding signal is 0.457 RPM ratio (pull-down/input).
Turning to “GATGATTGTTCTCCCAGCTGATGAATTGCTGCTCTCGAGTAAACAAATTTTCCTAATCTTTCTGTTCAAGCGCCATCTAC”, the binding signal was 0.662 RPM ratio (pull-down/input).
Consider “GATGATTGTTCTCCCAGCTGATGAATTAGTTCTGTCGAGTAAACAAATTTTCCTAATCTTTCTGTTCAAGCGCCATCTAC”, for which the binding signal was 0.398 RPM ratio (pull-down/input).
As for “GATGATTGTTCTCCCAGCTGATGAATTGCTTGGGTCGAGTAAACAAATTTTCCTAATCTTTCTGTTCAAGCGCCATCTAC”, the binding signal is 0.775 RPM ratio (pull-down/input).
Turning to “GATGATTGTTCTCCCAGCTGATGAATTGGCGTCCTCGAGTAAACAAATTTTCCTAATCTTTCTGTTCAAGCGCCATCTAC”, the binding signal is 1.06 RPM ratio (pull-down/input).
Then “GATGATTGTTCTCCCAGCTGATGAATTGGCCACGTCGAGTAAACAAATTTTCCTAATCTTTCTGTTCAAGCGCCATCTAC”, with 0.526 RPM ratio (pull-down/input); and “GATGATTGTTCTCCCAGCTGATGAATTGTTAACTTCGAGTAAACAAATTTTCCTAATCTTTCTGTTCAAGCGCCATCTAC”, with 0.587 RPM ratio (pull-down/input).
As to “GATGATTGTTCTCCCAGCTGATGAATTTGCCCTCTCGAGTAAACAAATTTTCCTAATCTTTCTGTTCAAGCGCCATCTAC”, the binding signal was 0.526 RPM ratio (pull-down/input).
On to “GATGATTGTTCTCCCAGCTGATGAATTTAGATTATCGAGTAAACAAATTTTCCTAATCTTTCTGTTCAAGCGCCATCTAC”, for which the binding signal is 1.31 RPM ratio (pull-down/input).
Regarding “GATGATTGTTCTCCCAGCTGATGAATTATGCGTGTCGAGTAAACAAATTTTCCTAATCTTTCTGTTCAAGCGCCATCTAC”, the binding signal was 5.88 RPM ratio (pull-down/input).
Then “GATGATTGTTCTCCCAGCTGATGAATTTGGTGTCTCGAGTAAACAAATTTTCCTAATCTTTCTGTTCAAGCGCCATCTAC”, with 3.42 RPM ratio (pull-down/input); and “GATGATTGTTCTCCCAGCTGATGAATTGGTGTGGTCGAGTAAACAAATTTTCCTAATCTTTCTGTTCAAGCGCCATCTAC”, with 1.32 RPM ratio (pull-down/input).
Consider “GATGATTGTTCTCCCAGCTGATGAATTTTGTATTTCGAGTAAACAAATTTTCCTAATCTTTCTGTTCAAGCGCCATCTAC”, for which the binding signal was 5.33 RPM ratio (pull-down/input).
As to “GATGATTGTTCTCCCAGCTGATGAATTGCCCCCTTCGAGTAAACAAATTTTCCTAATCTTTCTGTTCAAGCGCCATCTAC”, the binding signal was 0.413 RPM ratio (pull-down/input).
The figure for “GATGATTGTTCTCCCAGCTGATGAATTACAGCCGTCGAGTAAACAAATTTTCCTAATCTTTCTGTTCAAGCGCCATCTAC” is 0.412 RPM ratio (pull-down/input); for “GATGATTGTTCTCCCAGCTGATGAATTTGCTATTTCGAGTAAACAAATTTTCCTAATCTTTCTGTTCAAGCGCCATCTAC” it is 5.54 RPM ratio (pull-down/input); for “GATGATTGTTCTCCCAGCTGATGAATTTGTACTCTCGAGTAAACAAATTTTCCTAATCTTTCTGTTCAAGCGCCATCTAC” it is 2.81 RPM ratio (pull-down/input).
Then “GATGATTGTTCTCCCAGCTGATGAATTGTCGCATTCGAGTAAACAAATTTTCCTAATCTTTCTGTTCAAGCGCCATCTAC”, with 6.14 RPM ratio (pull-down/input).
Turning to “GATGATTGTTCTCCCAGCTGATGAATTCGACAGGTCGAGTAAACAAATTTTCCTAATCTTTCTGTTCAAGCGCCATCTAC”, the binding signal was 0.284 RPM ratio (pull-down/input).

The record behind these values is publication PMC12820563, “FoxP3 forms a head-to-head dimer in vivo and stabilizes its multimerization on adjacent microsatellites”.
